HSF1 inhib – HSF1 inhibition; NIH3T3-HGL HSE-luciferase, MG132-induced, luminescence 8 h; stronger effect = lower value; AID 2098; activity change, negative = inhibition, % at 7.5 µM (by protocol); 300,000 compounds, 0.77% hits;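 active = more than half of replicate wells show activity change below -50%, luminescence cut by over half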;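 also: luciferase reports HSF-1 transcriptional activity via heat shock element; 0% = median of DMSO wells and -100% = zero luminescence signal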
FXN GAA850 act – activators of GAA850 frataxin (FXN) promoter. HEK293 lucGAA850 FXN promoter luciferase reporter, 24 h; percent of 10 µM SAHA response. AID 540364. activation, % at 6 µM. 360,000 compounds, 0.56% hits;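 active = activation above the average of all compounds screened plus 3 SD, cutoff fixed separately per campaign, cut at about 7.5% in these data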;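 also: 0% = DMSO wells and 100% = 10 µM SAHA wells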
AHR activator – activators of human aryl hydrocarbon receptor; activation, % at 5 µM; 320,000 compounds, 2.5% hits; AID 2796; P35869; AHR-responsive luciferase reporter cells, luminescence; in the data active = activation above about 47%;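 also: 0% = vehicle wells and 100% = reference agonist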
Target sequence (P35869 whole entry, looked up): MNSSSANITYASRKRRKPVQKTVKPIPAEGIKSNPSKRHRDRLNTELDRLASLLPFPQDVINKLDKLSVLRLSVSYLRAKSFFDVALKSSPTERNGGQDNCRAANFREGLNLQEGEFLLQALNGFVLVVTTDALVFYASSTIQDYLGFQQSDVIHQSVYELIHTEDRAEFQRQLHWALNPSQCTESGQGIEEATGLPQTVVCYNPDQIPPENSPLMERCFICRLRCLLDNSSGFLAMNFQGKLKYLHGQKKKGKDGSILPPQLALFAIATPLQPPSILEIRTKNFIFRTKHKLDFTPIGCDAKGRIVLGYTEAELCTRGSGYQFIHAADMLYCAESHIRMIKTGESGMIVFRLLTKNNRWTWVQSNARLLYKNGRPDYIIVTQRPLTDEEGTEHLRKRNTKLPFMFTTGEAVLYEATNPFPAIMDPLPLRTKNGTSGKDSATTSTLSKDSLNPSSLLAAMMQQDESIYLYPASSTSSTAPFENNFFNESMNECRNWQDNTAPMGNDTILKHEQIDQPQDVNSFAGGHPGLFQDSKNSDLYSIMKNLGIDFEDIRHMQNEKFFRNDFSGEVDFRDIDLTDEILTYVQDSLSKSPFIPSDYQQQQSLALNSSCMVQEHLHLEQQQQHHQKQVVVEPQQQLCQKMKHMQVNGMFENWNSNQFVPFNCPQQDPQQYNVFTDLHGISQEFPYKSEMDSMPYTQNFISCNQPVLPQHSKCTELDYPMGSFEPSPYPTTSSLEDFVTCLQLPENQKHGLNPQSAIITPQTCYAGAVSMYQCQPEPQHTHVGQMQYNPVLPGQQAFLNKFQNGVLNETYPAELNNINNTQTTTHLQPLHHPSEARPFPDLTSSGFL
HSF1 activator – increases HSF-1 driven luciferase reporter signal | activation, % at 9 µM | NIH3T3-HGL HSF-1 luciferase reporter, MG132, 8 h; 100% = twice DMSO control signal | 300,000 compounds, 1.7% hits;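 active = mean replicate activation of at least 50% with a set share of replicates each reaching 50%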;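 also: 0% = median of the neutral control wells and 100% = twice that signal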
* = called active by the depositor; · = not tested or not shown. Only some compounds are listed: those with a hit (about 4.6% of all), similar ones and a draw of the others.

SMILES	HSF1 inhib	FXN GAA850 act	AHR activator	HSF1 activator
Cc1ccccc1Nc1cc2ccccc2c(=O)[nH]1	11.3	-2.3	26.8	23.6
Oc1c(N=Nc2ccccn2)ccc2ccccc12	183.9	-15.7	67.8*	264.8*
Cc1ccc2nc(C3CCCN(C(=O)NCc4ccccc4)C3)[nH]c2c1 (centres undefined)	10.3	-0.9	15.4	7.8
O=C(O)CN1C(=O)/C(=C\C(Br)=C\c2ccccc2)SC1=S	22.1	3.2	1.7	30.4
C#CCNC(=O)C1=C[C@@H](C2CCCCC2)C[C@@H](OCc2ccc(CO)cc2)O1	6.7	0.6	48.1*	-4.1
CN(C)c1ccc(/C=N/NC(=O)c2ccc3c(c2)OCCO3)cc1	-55.3*	1.2	29.8	-57.9
S=C(c1cn(Cc2ccc(Br)cc2)c2ccccc12)N1CCOCC1	12.9	2.3	-2.3	53.7*
COc1ccc(NC(=O)CCS(=O)(=O)c2ccc3c(c2)NC(=O)C(C)S3)cc1OC (centres undefined)	-1.7	0.4	1.1	-7.7
COc1ccccc1N(C)S(=O)(=O)c1ccc(C(=O)NCc2ccc3c(c2)OCO3)cc1	-2.1	-1.5	-0.8	5.0
CCNC(=S)N/N=C/c1cn(Cc2ccc(F)cc2)c2ccccc12	19.6	0.7	39.3	35.8
CCCCNC(=S)NNC(=O)c1csc2ccccc12	64.8	1.0	1.8	130.7*
COC(=O)c1sc(-c2ccc(C(C)(C)C)cc2)cc1NC(=O)CCC(=O)O	0.1	2.8	-4.8	7.1
CCOC(=O)/C(=C\C=C\N1CCOCC1)C(C)=O	5.7	3.9	2.4	49.5
O=C(Nc1cccc(-n2cnnn2)c1)c1ccccc1Br	1.7	0.0	33.0	11.2
O=C(Nc1ccccc1)c1cc(Cl)nc2ccccc12	-3.2	0.2	49.2*	6.6
COc1cc(/C=N/NC(=O)/C(=C\c2ccc3c(c2)OCO3)NC(=O)c2ccccc2)ccc1O	-28.7	0.9	69.0*	-42.8
Cc1cc(-c2nnc(CCC(=O)N(C)CCc3ccccc3)o2)no1	-26.8	3.8	1.4	-41.4
COc1cc(NC(=O)CC(C)S(=O)(=O)c2ccc3c(c2)NC(=O)CO3)cc(OC)c1OC (centres undefined)	12.1	0.5	-0.1	54.7*
COc1cccc(-c2c(-c3cc(OC)cc(OC)c3)n(C)c3ccc(-c4ccc5cc[nH]c5c4)cc23)c1	·	2.3	21.1	·
COc1cc2cc(CN(CCc3ccccc3C)C(=S)NCCCN(C)C)c(=O)[nH]c2cc1OC	3.3	-3.1	2.0	4.8
CN(C)c1ccc(/C=N/NC(=O)c2ccccn2)cc1	4.7	-0.4	32.9	22.2
Cc1ccc(Nc2cc(C)nc3nc(C)nn23)c(C)c1	-8.9	-3.5	16.8	-7.6
CCC1CCCCN1CCCNC(=O)CSc1nc2nc(C)c(Cc3ccc(C)cc3)c(C)n2n1 (centres undefined)	-66.2*	-0.7	-1.7	-74.8
Oc1ccc(CN2CCCc3ccccc32)c2cccnc12	-68.6*	2.8	5.7	-70.3
CC1=NN=C(c2ccccc2)C(c2c[nH]c3ccccc23)N1O (centres undefined)	4.7	-0.3	68.1*	18.4
SMILES	HSF1 inhib	FXN GAA850 act	AHR activator	HSF1 activator
O=C1/C(=C\c2ccco2)CCC/C1=C\c1ccco1	13.8	13.2*	9.3	17.4
O=C(NNc1c2ccccc2nc2ccccc12)c1ccccc1Cl	-4.2	2.8	58.2*	-2.9
Cc1cc(C(=O)COC(=O)c2ccccc2Br)c(C)n1CC1CCCO1 (centres undefined)	-91.1*	-15.4	-2.8	-91.6
CN(C)/C=C1/Oc2c(ccc3ccccc23)C1=O	2.8	0.9	65.8*	3.6
Cc1ccc(Cn2ccc(=O)c(Cc3c(Cl)cccc3Cl)c2C)cc1	-2.9	1.1	-0.2	10.0
O=C1c2ccccc2C(=O)N1CCc1csc(-c2cccc(F)c2)n1	29.0	3.6	-11.3	82.7*
CN=c1sc(C(=O)Nc2cccc(Cl)c2)cc(=O)n1C	-5.5	-0.5	3.3	-9.8
Nn1c(COc2ccc(Cl)cc2)nc2ccccc2c1=O	40.0	4.5	7.4	85.6*
CCN(CC)c1ccc(/C=C(\C#N)C(=O)NCc2ccccc2)cc1	-4.2	-0.3	20.5	-6.5
O=C(Nc1ccc(Cl)c(Cl)c1)Nc1ccon1	7.7	-4.2	70.8*	10.7
COc1cc(/C=C/C(=O)N2CCCc3ccccc32)cc(OC)c1OC	-2.1	-0.7	55.0*	12.6
O=C(Nc1ccc2c(c1)CN(Cc1ccc(CO)o1)CC2)c1ccc(C(F)(F)F)cc1	13.3	6.2	54.8*	40.1
Cc1cc(Nc2ccccc2)nc(NCc2ccccc2)n1	2.7	0.6	18.8	5.7
CCCC(=O)c1c[nH]c(C(=O)N2CCOCC2)c1	5.0	1.2	4.8	-2.9
CC(=O)c1cccc(NC(=S)NC(=O)c2cccc(C)c2)c1	24.1	4.5	-1.1	64.2*
CC1COc2ccccc2N1S(=O)(=O)c1ccc(Cl)cc1 (centres undefined)	-4.5	0.1	4.7	-0.1
Cc1nc2ccccn2c1C(=O)NN=C1C2CC3CC(C2)CC1C3	8.5	1.2	48.0*	11.0
CCOC(=O)c1c(C)n(C)c2ccc(OCC(O)CNCCc3ccccc3)cc12 (centres undefined)	33.4	1.0	5.2	77.3*
COc1cccc(CC(=O)N[C@@H](CCSC)c2nc3ccccc3[nH]2)c1	-53.7*	-2.3	3.6	-65.5
C/C(CC(=O)Nc1cccc2c1CCCC2)=N\NC(=O)c1ccccc1N	29.4	5.3	10.3	57.3*
COc1ccc(C(=O)Nn2c(SCC(=O)c3ccc(Cl)cc3)nc3ccccc3c2=O)cc1	-70.7*	-4.7	1.8	-75.4
Cc1cc(C(=O)COC(=O)c2cc(O)c3ccccc3c2O)c(C)n1CC1CCCO1 (centres undefined)	·	0.5	·	·
CN(Cc1cccc(F)c1)C(=O)CNS(=O)(=O)c1ccc2ccccc2c1	29.4	-2.9	-4.5	63.1*
Cc1ccc(-c2noc(-c3ccccc3C(=O)N3CCCC3)n2)cc1	-11.1	2.4	33.4	-5.5
Cc1ccccc1NC1=CC(=O)CC(C)(C)C1	2.5	0.9	-0.1	14.0
SMILES	HSF1 inhib	FXN GAA850 act	AHR activator	HSF1 activator
OC(CN1CCCCC1)Cn1c(C(F)(F)F)nc2ccccc21 (centres undefined)	-2.0	0.9	-0.9	6.5
CCc1ccc(NC(=O)C2CC(=O)N(C(C)C)C2)cc1 (centres undefined)	2.6	0.1	78.0*	6.8
CCCCCn1c(N2CCN(c3cccc(Cl)c3)CC2)nc2c1c(=O)[nH]c(=O)n2C	58.2	-1.1	2.5	111.4*
CCOC(=O)C1(CCOc2ccccc2)CCN(Cc2cccc(-n3cccn3)c2)CC1	-59.6*	-5.0	1.9	-69.7
COc1ccc(C)cc1NC(=O)CNC(c1ccccc1)c1ccccc1	-6.9	0.6	8.4	4.4
COCCCNC(=S)N1CCN(c2ccc([N+](=O)[O-])cc2)CC1	2.0	-0.6	-0.7	-14.5
Cc1cc(C(=O)N/N=C/c2ccc3c(c2)OCO3)c(C)o1	1.0	2.4	72.4*	14.1
Cc1cc(Cl)c2cc3ccccc3cc2n1	-7.7	-0.5	52.2*	-4.8
O=C(NNC(=O)c1cccnc1)NC12CC3CC(CC(C3)C1)C2	-0.5	-0.3	-1.4	4.4
O=C(Nc1ccc2c(c1)OCO2)C(c1ccccc1)N1CCCCC1 (centres undefined)	-3.6	-2.5	59.5*	6.0

Compound activity (PubChem BioAssay)
